Data reported in PMC7862700, “An all-to-all approach to the identification of sequence-specific readers for epigenetic DNA modifications on cytosine”.

How the values were obtained:
Test in all cases: DAPPL (digital affinity profiling via proximity ligation, sequencing); 10 mM Tris-HCl pH 7.5, 50 mM NaCl, 1 mM DTT, 4% glycerol, room temperature, 30 min; GST-TFs on glutathione beads, 16-mer random dsDNA library, 0.1% formaldehyde crosslink after washing; high values mean tight binding
Settings in all cases: protein: recombinant; tags: N-terminal GST; dsDNA, one strand shown
FLI1 = molecular target: T1, FLI1 (Homo sapiens, UniProt Q01543 1-452)
T1 sequence: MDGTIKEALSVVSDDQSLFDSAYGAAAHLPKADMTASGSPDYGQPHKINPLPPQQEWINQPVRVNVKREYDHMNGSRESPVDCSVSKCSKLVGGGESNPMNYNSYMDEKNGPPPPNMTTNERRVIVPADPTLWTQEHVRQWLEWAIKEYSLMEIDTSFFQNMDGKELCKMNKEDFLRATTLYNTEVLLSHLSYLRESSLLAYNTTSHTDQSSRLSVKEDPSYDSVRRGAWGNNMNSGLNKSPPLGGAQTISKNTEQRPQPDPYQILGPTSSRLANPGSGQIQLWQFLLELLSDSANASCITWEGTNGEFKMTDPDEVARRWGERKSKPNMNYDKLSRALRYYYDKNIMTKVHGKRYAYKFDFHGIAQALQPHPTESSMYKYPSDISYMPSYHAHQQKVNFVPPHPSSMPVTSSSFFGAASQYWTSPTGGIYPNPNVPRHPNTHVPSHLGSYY
In short: (§1)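 Pools were built from human transcription factors expressed in yeast as GST fusions, captured on glutathione beads and DNA-barcoded, along with a tag-only sample. Incubation with 200 nmole of a 16-mer random double-stranded DNA library lasted 30 min at room temperature in Tris/NaCl/DTT/glycerol buffer, and was followed by washing, 0.1% formaldehyde crosslinking, proximity ligation, PCR amplification and Illumina NextSeq500 sequencing. Binding signal is the quotient of each hexamer's read frequency for a factor and its frequency for the tag-only sample.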

ELF1 = ELF1 (Homo sapiens, UniProt P32519 1-619)
ELF1, sequence (P32519 whole entry): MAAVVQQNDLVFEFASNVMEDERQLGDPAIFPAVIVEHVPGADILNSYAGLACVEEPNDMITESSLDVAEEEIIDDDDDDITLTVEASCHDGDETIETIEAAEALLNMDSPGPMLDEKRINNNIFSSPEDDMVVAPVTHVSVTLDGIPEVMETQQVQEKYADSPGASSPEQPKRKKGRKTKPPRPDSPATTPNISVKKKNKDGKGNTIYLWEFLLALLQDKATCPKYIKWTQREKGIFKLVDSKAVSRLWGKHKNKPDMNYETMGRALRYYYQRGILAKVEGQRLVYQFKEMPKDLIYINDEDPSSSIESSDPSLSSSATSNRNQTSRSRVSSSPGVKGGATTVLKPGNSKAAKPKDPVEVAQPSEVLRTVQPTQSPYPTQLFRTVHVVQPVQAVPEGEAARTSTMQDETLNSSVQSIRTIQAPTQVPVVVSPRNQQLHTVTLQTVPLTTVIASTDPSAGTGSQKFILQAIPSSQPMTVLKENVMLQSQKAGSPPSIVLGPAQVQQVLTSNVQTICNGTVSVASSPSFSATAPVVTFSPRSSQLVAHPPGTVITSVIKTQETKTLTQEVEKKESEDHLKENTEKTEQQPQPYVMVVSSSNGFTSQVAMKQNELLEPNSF
In short: as §1

SPI1 = SPI1 (Homo sapiens, UniProt P17947 1-270)
In short: as §1

SPIB = SPIB (Homo sapiens, UniProt Q01892 1-262)
SPIB, sequence (Q01892 whole entry): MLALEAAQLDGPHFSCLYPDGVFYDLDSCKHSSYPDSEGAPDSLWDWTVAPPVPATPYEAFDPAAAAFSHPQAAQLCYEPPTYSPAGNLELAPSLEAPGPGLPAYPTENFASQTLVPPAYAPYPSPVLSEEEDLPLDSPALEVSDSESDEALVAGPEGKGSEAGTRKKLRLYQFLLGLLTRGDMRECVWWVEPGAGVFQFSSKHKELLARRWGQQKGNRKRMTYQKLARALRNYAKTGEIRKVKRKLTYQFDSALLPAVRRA
In short: as §1

ELK3 = molecular target: T2, ELK3 (Homo sapiens, UniProt P41970 1-407)
T2 sequence: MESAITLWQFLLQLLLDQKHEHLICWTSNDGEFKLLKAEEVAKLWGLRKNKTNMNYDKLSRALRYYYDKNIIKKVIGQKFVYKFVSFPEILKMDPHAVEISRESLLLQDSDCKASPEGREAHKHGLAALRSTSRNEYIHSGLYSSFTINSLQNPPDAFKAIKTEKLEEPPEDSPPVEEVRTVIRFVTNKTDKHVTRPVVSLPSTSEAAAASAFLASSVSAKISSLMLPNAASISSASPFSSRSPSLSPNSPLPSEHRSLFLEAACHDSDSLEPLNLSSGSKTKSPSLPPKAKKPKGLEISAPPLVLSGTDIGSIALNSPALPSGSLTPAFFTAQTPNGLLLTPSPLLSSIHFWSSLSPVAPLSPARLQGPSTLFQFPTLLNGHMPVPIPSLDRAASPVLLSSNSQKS
In short: as §1

ETV5 = ETV5 (Homo sapiens, UniProt P41161 1-510)
ETV5, sequence (P41161 whole entry): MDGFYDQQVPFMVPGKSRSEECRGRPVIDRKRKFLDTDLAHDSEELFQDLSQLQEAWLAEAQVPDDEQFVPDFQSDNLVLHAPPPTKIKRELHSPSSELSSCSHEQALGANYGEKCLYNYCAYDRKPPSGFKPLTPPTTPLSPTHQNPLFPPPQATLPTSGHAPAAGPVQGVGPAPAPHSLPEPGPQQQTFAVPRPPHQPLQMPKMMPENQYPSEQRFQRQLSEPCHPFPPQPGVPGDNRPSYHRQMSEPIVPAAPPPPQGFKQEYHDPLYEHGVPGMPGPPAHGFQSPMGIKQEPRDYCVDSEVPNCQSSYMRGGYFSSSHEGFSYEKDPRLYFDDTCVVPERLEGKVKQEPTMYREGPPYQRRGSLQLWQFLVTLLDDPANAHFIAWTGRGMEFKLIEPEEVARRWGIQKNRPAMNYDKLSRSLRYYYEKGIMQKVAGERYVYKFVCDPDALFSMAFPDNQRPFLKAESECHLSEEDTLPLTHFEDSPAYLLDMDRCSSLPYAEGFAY
In short: as §1

ELF3 = molecular target: T3, ELF3 (Homo sapiens, UniProt P78545 1-371)
T3 sequence: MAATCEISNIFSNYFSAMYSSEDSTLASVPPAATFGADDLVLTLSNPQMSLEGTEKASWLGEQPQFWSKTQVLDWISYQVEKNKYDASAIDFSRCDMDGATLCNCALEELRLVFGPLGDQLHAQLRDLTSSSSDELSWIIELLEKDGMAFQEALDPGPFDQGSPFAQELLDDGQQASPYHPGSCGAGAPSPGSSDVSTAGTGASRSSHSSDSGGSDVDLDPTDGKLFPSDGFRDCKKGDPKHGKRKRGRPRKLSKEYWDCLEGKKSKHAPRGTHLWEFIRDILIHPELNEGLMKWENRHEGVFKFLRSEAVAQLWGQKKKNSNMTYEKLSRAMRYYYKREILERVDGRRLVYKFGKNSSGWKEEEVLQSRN
In short: as §1

ERF = molecular target: T4, ERF (Homo sapiens, UniProt P50548 1-548)
T4 sequence: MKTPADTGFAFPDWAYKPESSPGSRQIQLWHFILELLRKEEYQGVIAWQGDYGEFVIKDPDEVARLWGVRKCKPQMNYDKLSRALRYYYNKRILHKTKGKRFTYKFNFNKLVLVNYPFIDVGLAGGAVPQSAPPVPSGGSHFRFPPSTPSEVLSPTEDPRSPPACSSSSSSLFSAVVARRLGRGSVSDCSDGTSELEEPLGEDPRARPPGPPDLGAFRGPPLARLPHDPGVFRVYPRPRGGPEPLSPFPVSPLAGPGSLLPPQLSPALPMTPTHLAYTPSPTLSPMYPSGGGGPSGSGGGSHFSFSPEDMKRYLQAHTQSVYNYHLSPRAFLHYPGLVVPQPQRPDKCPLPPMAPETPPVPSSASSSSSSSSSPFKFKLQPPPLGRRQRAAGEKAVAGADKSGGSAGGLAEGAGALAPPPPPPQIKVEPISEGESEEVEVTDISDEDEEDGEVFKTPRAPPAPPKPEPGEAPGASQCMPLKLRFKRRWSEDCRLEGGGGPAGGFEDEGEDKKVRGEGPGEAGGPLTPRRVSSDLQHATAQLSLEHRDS
In short: as §1

ETV3L = molecular target: T5, ETV3L (Homo sapiens, UniProt Q6ZN32 1-361)
T5 sequence: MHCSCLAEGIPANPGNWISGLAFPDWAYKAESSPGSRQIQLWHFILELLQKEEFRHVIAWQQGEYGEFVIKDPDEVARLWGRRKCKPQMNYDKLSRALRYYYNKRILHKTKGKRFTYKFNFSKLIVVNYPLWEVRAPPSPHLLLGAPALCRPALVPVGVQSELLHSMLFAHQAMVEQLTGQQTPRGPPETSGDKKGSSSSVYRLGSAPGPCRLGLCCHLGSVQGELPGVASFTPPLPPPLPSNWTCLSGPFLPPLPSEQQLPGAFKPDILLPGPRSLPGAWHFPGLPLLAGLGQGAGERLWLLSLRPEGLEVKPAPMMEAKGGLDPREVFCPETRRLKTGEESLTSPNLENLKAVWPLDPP
In short: as §1

ETS2 = molecular target: T6, ETS2 (Homo sapiens, UniProt P15036 1-469)
T6 sequence: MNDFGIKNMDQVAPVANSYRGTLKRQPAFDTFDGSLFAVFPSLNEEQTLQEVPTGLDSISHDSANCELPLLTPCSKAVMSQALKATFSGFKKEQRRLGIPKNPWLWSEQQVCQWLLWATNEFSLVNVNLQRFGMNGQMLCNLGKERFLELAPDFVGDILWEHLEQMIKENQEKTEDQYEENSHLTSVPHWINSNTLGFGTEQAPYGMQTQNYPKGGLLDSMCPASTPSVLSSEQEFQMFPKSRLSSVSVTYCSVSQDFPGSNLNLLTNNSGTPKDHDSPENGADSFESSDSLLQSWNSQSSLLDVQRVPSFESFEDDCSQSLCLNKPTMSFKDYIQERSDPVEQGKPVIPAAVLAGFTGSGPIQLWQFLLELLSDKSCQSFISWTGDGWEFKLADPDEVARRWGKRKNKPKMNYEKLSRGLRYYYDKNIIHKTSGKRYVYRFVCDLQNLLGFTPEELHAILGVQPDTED
In short: as §1

ETV7 = molecular target: T7, ETV7 (Homo sapiens, UniProt Q9Y603 1-341)
T7 sequence: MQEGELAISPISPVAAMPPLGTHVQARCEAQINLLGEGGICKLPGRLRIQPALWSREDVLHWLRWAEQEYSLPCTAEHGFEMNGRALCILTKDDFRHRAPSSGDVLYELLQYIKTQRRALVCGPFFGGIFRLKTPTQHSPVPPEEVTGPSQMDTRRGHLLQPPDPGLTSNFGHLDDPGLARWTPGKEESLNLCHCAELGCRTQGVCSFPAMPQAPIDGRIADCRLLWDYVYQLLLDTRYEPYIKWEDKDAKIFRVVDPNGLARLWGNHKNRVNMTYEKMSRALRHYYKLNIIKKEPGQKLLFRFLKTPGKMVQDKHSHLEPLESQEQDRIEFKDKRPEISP
In short: as §1

ETV6 = ETV6 (Homo sapiens, UniProt P41212 1-452)
ETV6, sequence (P41212 whole entry): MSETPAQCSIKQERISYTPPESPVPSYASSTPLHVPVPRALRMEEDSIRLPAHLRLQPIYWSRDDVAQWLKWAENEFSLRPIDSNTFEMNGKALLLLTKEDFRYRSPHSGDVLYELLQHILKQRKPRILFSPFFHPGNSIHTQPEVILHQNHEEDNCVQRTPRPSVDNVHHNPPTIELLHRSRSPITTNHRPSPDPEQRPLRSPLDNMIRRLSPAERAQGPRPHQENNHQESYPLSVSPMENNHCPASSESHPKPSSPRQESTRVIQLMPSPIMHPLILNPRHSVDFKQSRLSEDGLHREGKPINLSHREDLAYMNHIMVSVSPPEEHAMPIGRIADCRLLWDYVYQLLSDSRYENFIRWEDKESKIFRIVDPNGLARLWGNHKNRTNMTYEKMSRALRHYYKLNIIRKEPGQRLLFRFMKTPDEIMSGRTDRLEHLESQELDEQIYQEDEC
In short: as §1

ELK1 = molecular target: T8, ELK1 (Homo sapiens, UniProt P19419 1-428)
T8 sequence: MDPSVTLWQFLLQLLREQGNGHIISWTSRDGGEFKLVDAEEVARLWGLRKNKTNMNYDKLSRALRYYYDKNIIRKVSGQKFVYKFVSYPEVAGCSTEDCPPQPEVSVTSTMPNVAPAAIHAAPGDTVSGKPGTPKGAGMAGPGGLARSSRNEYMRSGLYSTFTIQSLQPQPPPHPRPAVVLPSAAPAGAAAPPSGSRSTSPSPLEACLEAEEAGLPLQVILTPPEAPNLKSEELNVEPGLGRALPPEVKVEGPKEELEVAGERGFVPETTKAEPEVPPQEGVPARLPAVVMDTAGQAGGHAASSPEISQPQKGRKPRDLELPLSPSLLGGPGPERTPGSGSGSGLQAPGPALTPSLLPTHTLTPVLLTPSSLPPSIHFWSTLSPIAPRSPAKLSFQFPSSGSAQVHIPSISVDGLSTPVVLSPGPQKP
In short: as §1

GABPA = molecular target: T9, GABPA (Homo sapiens, UniProt Q06546 1-454)
T9 sequence: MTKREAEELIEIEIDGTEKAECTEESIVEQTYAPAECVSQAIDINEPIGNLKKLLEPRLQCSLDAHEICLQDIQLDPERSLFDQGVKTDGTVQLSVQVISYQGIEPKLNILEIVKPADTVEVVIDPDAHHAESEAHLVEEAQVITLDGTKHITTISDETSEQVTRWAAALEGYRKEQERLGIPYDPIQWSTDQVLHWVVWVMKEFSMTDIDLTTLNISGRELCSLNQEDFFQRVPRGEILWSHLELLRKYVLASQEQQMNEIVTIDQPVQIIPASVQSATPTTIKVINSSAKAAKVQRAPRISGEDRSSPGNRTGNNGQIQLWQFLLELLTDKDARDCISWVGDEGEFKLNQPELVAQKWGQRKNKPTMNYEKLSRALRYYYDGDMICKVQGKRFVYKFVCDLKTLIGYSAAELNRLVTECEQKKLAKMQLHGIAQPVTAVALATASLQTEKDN
In short: as §1

EHF = molecular target: T10, EHF (Homo sapiens, UniProt Q9NZC4 1-300)
T10 sequence: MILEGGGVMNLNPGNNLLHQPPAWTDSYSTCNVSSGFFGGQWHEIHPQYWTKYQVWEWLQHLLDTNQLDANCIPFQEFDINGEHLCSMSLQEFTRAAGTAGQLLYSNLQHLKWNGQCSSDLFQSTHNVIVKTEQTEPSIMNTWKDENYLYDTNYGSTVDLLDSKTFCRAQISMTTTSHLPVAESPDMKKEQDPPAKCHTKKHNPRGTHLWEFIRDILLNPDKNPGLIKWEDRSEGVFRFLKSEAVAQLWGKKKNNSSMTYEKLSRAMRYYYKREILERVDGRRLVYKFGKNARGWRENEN
In short: as §1

| Sequence | binding signal (FLI1) | binding signal (ELF1) | binding signal (SPI1) | binding signal (SPIB) | binding signal (ELK3) | binding signal (ETV5) | binding signal (ELF3) | binding signal (ERF) | binding signal (ETV3L) | binding signal (ETS2) | binding signal (ETV7) | binding signal (ETV6) | binding signal (ELK1) | binding signal (GABPA) | binding signal (EHF) |
| --- | --- | --- | --- | --- | --- | --- | --- | --- | --- | --- | --- | --- | --- | --- | --- |
| GTTATA | 1.12 fold enrichment (6-mer frequency, TF over GST control) | 1.03 fold enrichment (6-mer frequency, TF over GST control) | 1.01 fold enrichment (6-mer frequency, TF over GST control) | 1.03 fold enrichment (6-mer frequency, TF over GST control) | 1.06 fold enrichment (6-mer frequency, TF over GST control) | 1.04 fold enrichment (6-mer frequency, TF over GST control) | 1.13 fold enrichment (6-mer frequency, TF over GST control) | 1.03 fold enrichment (6-mer frequency, TF over GST control) | 1.06 fold enrichment (6-mer frequency, TF over GST control) | 1.06 fold enrichment (6-mer frequency, TF over GST control) | 1.05 fold enrichment (6-mer frequency, TF over GST control) | 1 fold enrichment (6-mer frequency, TF over GST control) |  |  |  |
| ATAGCG | 1.08 fold enrichment (6-mer frequency, TF over GST control) |  | 1.07 fold enrichment (6-mer frequency, TF over GST control) |  | 1.05 fold enrichment (6-mer frequency, TF over GST control) | 1.04 fold enrichment (6-mer frequency, TF over GST control) | 1.11 fold enrichment (6-mer frequency, TF over GST control) | 1.1 fold enrichment (6-mer frequency, TF over GST control) |  | 1 fold enrichment (6-mer frequency, TF over GST control) |  |  | 1.03 fold enrichment (6-mer frequency, TF over GST control) | 1.01 fold enrichment (6-mer frequency, TF over GST control) | 1.05 fold enrichment (6-mer frequency, TF over GST control) |
